“And” between values parts separate entries of the source, which are not always exact repeats. Identical values can stand only once. The campaign covered roughly 340,000 compounds. About 5,100 (1.5%) were called active.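 How the source made its calls: active means mean Tm shift, scaled 0 neutral to 100 positive control, at about 1.3% or above, every replicate too (limit read from the data); inconclusive means no clear call, values can overlap the other calls; inactive means the rest.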 The full list was thinned out, with actives kept by preference.
target: Fibroblast growth factor 22 (Homo sapiens) (UniProt Q9HCT0); test: binders of human FGF22 protein, primary screen, FGF22 synaptogenesis inhibitor project, biophysical, thermal shift, single point (AID 651658); settings: recombinant FGF22 thermal shift, SYPRO orange fluorescence; at 9.99 µM; active compounds read high; percent of sucrose octasulfate shift, DMSO zero
Sequence (Q9HCT0 whole entry, looked up): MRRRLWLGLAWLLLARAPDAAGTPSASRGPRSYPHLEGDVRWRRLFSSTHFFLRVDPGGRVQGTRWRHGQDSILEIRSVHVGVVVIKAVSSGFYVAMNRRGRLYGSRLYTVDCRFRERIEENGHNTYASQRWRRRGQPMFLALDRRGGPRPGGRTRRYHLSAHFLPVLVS

SMILES	activity (Tm shift, normalised)
CCCC(=O)Nc1ccc2c(c1)OC[C@H](C)N(Cc1ccc(F)cc1)C[C@H](C)[C@H](OC)CN(C)C2=O	-0.11% (inactive)
COc1ccc2c3c(n(C)c2c1)[C@H](CO)N(CC1CC1)CC31CCN(C(=O)c2ccccc2)CC1	-0.078% (inactive)
CCC(=O)N(C)C[C@H]1Oc2ncc(C#CC(C)C)cc2C(=O)N([C@@H](C)CO)C[C@H]1C	0.017% (inactive)
C[C@@H]1CCCCO[C@H](CN(C)S(=O)(=O)c2ccccc2)[C@@H](C)CN([C@@H](C)CO)C(=O)c2cc(NS(=O)(=O)c3ccccc3)ccc2O1	-0.644% (inactive)
COc1ccc(CN2CCN(C(=O)c3cc(C4CC4)nn3-c3ccccc3)CC2)cc1F	-0.038% (inactive)
O=C(COc1ccc(Cl)cc1)NCc1nnc(SCC(=O)NCC2CCCO2)o1 (stereo not given)	42.9% (active)
C[C@@H]1CN([C@@H](C)CO)C(=O)c2cc(NC(=O)CCCCCC(=O)Nc3ccccc3N)ccc2O[C@@H](C)CCCCO[C@@H]1CN(C)CC1CCCCC1	-0.209% (inactive)
O=c1c2c3c(sc2n(CCN2CCCC2)c(=O)n1Cc1ccccc1)CCCCC3	-0.07% (inactive)
C[C@H](CO)N1C[C@H](C)[C@H](CN(C)CC2CCCC2)Oc2ncc(Br)cc2C1=O	-0.016% (inactive)
OCCC1CN(Cc2ccc(Oc3ncccn3)cc2)CCN1CCc1ccccc1 (stereo not given)	0.032% (inactive)
Cc1cc(C)n(-c2ccc(C(=O)O)cc2[N+](=O)[O-])n1	43.1% (active)
COc1ccc(COCC(O)CN2CCC(C(N)=O)CC2)cc1 (stereo not given)	-0.009% (inactive)
CN(Cc1ccccc1)S(=O)(=O)c1nnc(NC(=O)c2ccccc2F)s1	-0.151% (inactive)
CC(=O)c1c(-c2ccccc2)c2ccccc2[nH]c1=O	43.2% (active)
O=[N+]([O-])c1ccc(N2CCOCC2)cc1	-0.032% (inactive)
COc1cccc(C(=O)CC(=O)C(=O)Nc2ccc([N+](=O)[O-])cc2C)c1	-0.246% (inactive)
Nc1nonc1-n1nnc(C(=O)N/N=C/C2CCCCC2)c1-c1ccccc1	0.34% (inactive)
C[C@H](CO)N1C[C@H](C)[C@@H](CN(C)Cc2ccc(C(=O)O)cc2)Oc2ccc(NC(=O)Cn3cnnn3)cc2CC1=O	-0.125% (inactive)
CN1CCCc2nc(-c3ccccc3)ccc21	42.2% (inactive)
Cc1noc(C)c1NC(=O)N(C)C[C@H]1OCCCC[C@H](C)Oc2ccc(NC(=O)Cc3ccccc3)cc2C(=O)N([C@H](C)CO)C[C@@H]1C	1.07% (inactive)
COc1ccc(S(=O)(=O)N2CCCCN3[C@H](CO)[C@H](c4ccc(C5=CCCCC5)cc4)[C@@H]3C2)cc1	-0.535% (inactive)
CCN1CCN(CC(=O)Nc2sc3c(c2C#N)CCC3)CC1	-0.078% (inactive)
Cc1ccc(-n2c(C)cc(C(=O)CSc3nnc4ccccn34)c2C)cc1	43.1% (active)

SMILES	activity (Tm shift, normalised)
Cc1ccc(-c2ccc3c(c2)O[C@H](CN(C)C(=O)Nc2ccc(C(F)(F)F)cc2)[C@@H](C)CN([C@H](C)CO)S3(=O)=O)cc1	0.037% (inactive)
CCN(CC(=O)Nc1cccc(S(N)(=O)=O)c1)Cc1nc2ccccc2c(=O)[nH]1	42.3% (inactive)
c1cc(-c2ccc3[nH]ccc3c2)n2ccnc2c1	43.4% (active)
C/C=C/c1ccc2c(c1)O[C@H](CN(C)C(=O)Cc1ccccn1)[C@H](C)CN([C@H](C)CO)S2(=O)=O	-0.272% (inactive)
CO[C@@H](CN(C)S(=O)(=O)c1ccccc1)[C@@H](C)CN(Cc1ccccc1Cl)[C@H](C)CO	0.183% (inactive)
CNC(=O)C[C@H]1CC[C@H]2[C@H](COc3ccc(NC(=O)c4cccc(F)c4)cc3C(=O)N2C)O1	-0.14% (inactive) and 0.048% (inactive)
O=C(COC(=O)c1ccc(O)cc1O)c1ccc2c(c1)OCCO2	0.444% (inactive)
COCC(=O)Nc1ccc2c(c1)C(=O)N(C)[C@@H]1CC[C@H](CC(=O)NCC3CC3)O[C@H]1CO2	0.038% (inactive)
CCCC(=O)Nc1ccc2c(c1)C(=O)N(C)C[C@H](OC)[C@H](C)CN(C(=O)c1ccccn1)[C@H](C)CO2	-0.212% (inactive)
C[C@H](CO)N1C[C@H](C)[C@@H](CN(C)S(=O)(=O)c2ccc(F)cc2)Oc2cc(C3=CCCC3)ccc2S1(=O)=O	-0.123% (inactive)
C[C@@H]1CCCCO[C@H](CN(C)C(=O)Nc2ccc(C(F)(F)F)cc2)[C@@H](C)CN([C@@H](C)CO)C(=O)c2cc(NC(=O)Nc3cccc4ccccc34)ccc2O1	-0.177% (inactive)
CSc1ccc(/C=N/N2CCN(Cc3ccccc3Cl)CC2)cc1	43.3% (active)
CC(C)NC(=O)N(C)C[C@H]1Oc2ccc(NC(=O)CCCCCC(=O)Nc3ccccc3N)cc2C(=O)N([C@@H](C)CO)C[C@@H]1C	-0.213% (inactive)
O=C(NCC[C@@H]1CC[C@H](NC(=O)C2CC2)[C@@H](CO)O1)c1cc(Cl)cc(Cl)c1	-0.053% (inactive)
C[C@H](CO)N1C[C@H](C)[C@H](CN(C)Cc2ccccc2)OCCCC[C@H](C)Oc2ccc(NC(=O)CCC(F)(F)F)cc2C1=O	-0.091% (inactive)
Nc1ccc(C(=O)OCC(=O)NC2CCS(=O)(=O)C2)cc1[N+](=O)[O-] (stereo not given)	43.7% (active)
O=C(Nc1ccccc1F)N1[C@H](CO)[C@H]2c3ccccc3NC[C@H]21	1.7% (active)
CCC(=O)N1[C@H](C(=O)OC)[C@@H](CO)[C@@H]2Cn3c(ccc(-c4cccc(F)c4)c3=O)[C@@H]21	0.191% (inactive)
CNS(=O)(=O)c1ccc(NC(=O)Nc2ccc3c(c2)OCO3)cc1	-0.016% (inactive)
COc1ccc(-n2nc(C(=O)NCC(=O)N3CCN(c4ccccc4OC)CC3)c3ccccc3c2=O)c(OC)c1	-0.112% (inactive)
O=C(NCCc1ccc(F)cc1)c1n[nH]c2ccccc12	43.3% (active)
O=C(CN1C(=O)NC2(CCCC2)C1=O)NCC1CCCO1 (stereo not given)	43.3% (active)

Source: PubChem BioAssay AID651658 (Broad Institute, 2012)
